The record followed here is PubChem BioAssay (NCI).

SMILES strings stand for the structures. Compounds without any hit were thinned out: in the full panel of roughly 79,000, 15% have a hit. Activity calls are given as the source filed them. No stated cut-off is given here; in the data, active means growth inhibition above about 70%; inactive means the rest. Where a SMILES comes first, the peptide text is derived from it. The star is where a group is joined. Cbz = O=C(OCc1ccccc1)*

A short description of the test: NCI Yeast Anticancer Drug Screen. Data for the bub3 strain (AID 167). The note with it: S. cerevisiae bub3 mutant strain, at 50.0 µM, hits give high values. An outline of the steps: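 Steps: expose the mutant yeast strain to compound; grow alongside vehicle-treated cultures; measure growth; express inhibition against the vehicle cultures.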
`Cn1c(-c2ccccc2)cc(=O)cc1-c1ccccc1`: the growth inhibition was -4.45% (inactive).

In the case of `C1CCC(CCC2CCCC[N-]2)[N-]C1.[I][Co][I]` (stereo not given), the growth inhibition is 33.7% (inactive).

Take `CCCCCn1cnc2cc(N3CCOCC3)c([N+](=O)[O-])cc2c1=O`: the growth inhibition was 18.2% (inactive).

Consider `CN(C)C(=N)N=C(N)N`, for which the growth inhibition is -42.9% (inactive).

With `CC(=O)Oc1c2oc3cc(O)c(O)cc3c2c(OC(C)=O)c2oc3cc(O)c(O)cc3c12`, the growth inhibition is -0.8% (inactive).

Take `OCC(O)C(O)C(O)C(Sc1ccccc1)Sc1ccccc1` (stereo not given): the growth inhibition was -7.25% (inactive).

On to `Cn1c(C(N)=O)cc(=O)n1-c1ccc([N+](=O)[O-])cc1`, for which the growth inhibition is -6% (inactive).

For `N/N=C/c1ccc2ccccc2n1`, the growth inhibition is 12.6% (inactive).

On to `Brc1ccc(Nc2ccc(Br)cc2Br)c(Br)c1`, for which the growth inhibition is 3.8% (inactive).

Consider `CN(C)c1ccc(C=Nc2ccc3c(c2)C(N2CCOCC2)c2ccccc2-3)cc1` (stereo not given), for which the growth inhibition is -15.8% (inactive).

Regarding `Cc1cc2c3c(c1)CCCN3CCC2`, the growth inhibition was 3.1% (inactive).

Take `c1ccc(B2O[C@H]3CCCC[C@@H]3O2)cc1`: the growth inhibition is 1.25% (inactive).

On to `CCNCC(=O)Nc1ccccc1C(=O)OCC`, for which the growth inhibition is 8.6% (inactive).

As for `CC1CCOC(/C=C/c2ccccc2)O1` (stereo not given), the growth inhibition is 40.8% (inactive).

For `CCCC(=O)OCC1OC2OC(C)(C)OC2C2OC(C)(C)OC12` (stereo not given), the growth inhibition is 15.8% (inactive).

On to `C=C(CC)C(=O)c1ccc(OCC(=O)O)c(Cl)c1Cl`, for which the growth inhibition was 19.8% (inactive).

Take `N#CCCNCCNCCC#N`: the growth inhibition is -26.1% (inactive).

Consider `C[N+]([O-])(C/C=C/c1ccccc1)c1ccccc1` (stereo not given), for which the growth inhibition is -29.1% (inactive).

In the case of `O=c1onc2c3ccccc3ncn12`, the growth inhibition is -8.6% (inactive).

On to `CC(C(=O)O)n1c(=O)ssc1=O` (stereo not given), for which the growth inhibition was -8.7% (inactive).

As to `CCOC(=O)CCC(NC(=O)c1ccc([N+](=O)[O-])cc1)C(=O)OCC` (stereo not given), the growth inhibition is 7.7% (inactive).

As for `COc1cc(-c2cc(=O)c3c(O)c(OC)c(OC)cc3o2)ccc1O`, the growth inhibition is -36.6% (inactive).

Turning to `CC(=O)c1cc2c(cc1C)CCCC2(C)C`, the growth inhibition is 4.4% (inactive).

Regarding `CN(C)CC1CC=CCC1CN(C)C` (stereo not given), the growth inhibition is 6.85% (inactive).

`O=C(CC(=O)N1N=C(N(c2ccccc2)c2ccccc2)CC1c1ccccc1)Nc1ccccc1` (stereo not given): the growth inhibition was -0.35% (inactive).

Regarding `CC(O)C(NC(=O)C(Cc1ccc(O)cc1)NC(=O)OCc1ccccc1)C(=O)O` (stereo not drawn) (Cbz-Tyr-Thr-OH; configuration not given here), the growth inhibition is -4.85% (inactive).

Take `BrC1(Br)C2CC/C=C/CCCCC21` (stereo not given): the growth inhibition was -3.05% (inactive).

For the compound `C=C1CCC/C(=N\Nc2ccc([N+](=O)[O-])cc2[N+](=O)[O-])C12CCCC2`, the growth inhibition is 1.15% (inactive).

`CC(=O)Oc1cccc(/C=C/C(=O)O)c1`: the growth inhibition is 39.6% (inactive).

As for `Cc1ccc2c(ccc3ccccc32)n1`, the growth inhibition is 50.5% (inactive).

In the case of `COc1cccc(C2c3cc4c(cc3OC(C)(OC)C2C)OCO4)c1` (stereo not given), the growth inhibition is 4.25% (inactive).

For `O=C(c1nc2ccccc2[nH]1)N1CCN(c2ccccc2)CC1`, the growth inhibition was 1.35% (inactive).

Regarding `O=C(O)c1ccc(CS(=O)c2ccccc2)c([N+](=O)[O-])c1` (stereo not given), the growth inhibition is -4.9% (inactive).

`Nc1ccc2ccccc2c1[N+](=O)[O-]`: the growth inhibition was 14.9% (inactive).

As for `O/N=C1/CCCCC1NO` (stereo not given), the growth inhibition was -10.8% (inactive).

Turning to `N#CCCOC1C(OCCC#N)C(OCCC#N)C(OCCC#N)C(OCCC#N)C1OCCC#N` (stereo not given), the growth inhibition is 28.2% (inactive).

Take `COC1=C(c2c[nH]c3ccc(CC=C(C)C)cc23)C(=O)C(OC)=C(c2c[nH]c3ccc(CC=C(C)C)cc23)C1=O`: the growth inhibition was -1.1% (inactive).

On to `CCCCCCC#CC(=O)OCCCC`, for which the growth inhibition was -21.5% (inactive).

Regarding `CCc1ccc2c(c1)C(C)(CC)CCC2C` (stereo not given), the growth inhibition was -8.95% (inactive).

Take `CCCCCCCCC(C)(C)O`: the growth inhibition was 5.65% (inactive).
